{"source": "PubChem BioAssay (NCI)", "note": "Compounds without any hit were thinned out: in the full panel of roughly 83,000, 20% have a hit.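 Values shown are percent growth following 48 h exposure of cells in 96-well plates to a single concentration of compound; below 10 was considered active.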 Unmarked numbers belong to inactive results. Activity calls are given as the source filed them.", "data": [{"system": "UO-31 renal", "experiment": "NCI-60 one-dose screen, 48 h (100 = growth as untreated, 0 = no growth, -100 = all killed)", "details": "10 µM unless noted", "values": [{"smiles": "COc1cc(C(=O)NN=C2c3ccccc3-c3ccccc32)cc(OC)c1OC", "growth": "46.5%"}, {"smiles": "COc1cc(-c2c3c(c(Br)n2Cc2ccccc2)-c2nc(N)sc2CC3)cc(OC)c1OC", "growth": "70.6%"}, {"smiles": "O=C(Nc1ccc(-c2nc3cc4ccccc4cc3[nH]2)cc1)c1cccc(Br)c1", "growth": "13.1%"}, {"smiles": "Cc1cc(Nc2ccc(OCc3ccccc3)cc2)nc2cc(O)ccc12", "growth": "44.9%"}, {"smiles": "Nc1nonc1-n1nncc1-c1cccnc1", "growth": "92.9%"}, {"smiles": "N#C/C(=C1\\SC(=O)CN1c1ccccc1)c1nc2ccccc2s1", "growth": "53.2%"}, {"smiles": "Clc1ccc(-c2nnc(COc3ccc(C4=NNC(c5ccco5)C4)cc3)o2)cc1", "note": "(stereo unspecified)", "growth": "67.3%"}, {"smiles": "CCOC(=O)CSc1c(-c2ccccc2)c2cc(Cl)ccc2[nH]c1=O", "growth": "86.2%"}, {"smiles": "COC(=O)C1(C)COP(=O)(Nc2ccc(OC)cc2)OC1", "note": "(stereo unspecified)", "growth": "82.7%"}, {"smiles": "CC1=C(CC(=O)c2cccc([N+](=O)[O-])c2)C(=O)c2ccccc2C1=O", "growth": "-64.3% (active)"}, {"smiles": "N#Cc1c(N)nc2c(c1N)C(c1ccc(F)cc1)c1ccc(N)cc1O2", "note": "(stereo unspecified)", "growth": "105%"}, {"smiles": "O=C(Nc1nc2c(s1)CCc1c-2c(Br)n(Cc2ccccc2)c1Br)c1ccccc1", "growth": "57.6%"}, {"smiles": "CN(C)CCNc1cc(-c2ccccc2)nc2ccccc12", "growth": "-94.2% (active)"}, {"smiles": "O=S(=O)(c1ccc(NC(=S)NC23CC4CC(CC(C4)C2)C3)cc1)N1CCCCC1", "growth": "61.6%"}, {"smiles": "CCCCc1c(CCC)c(=N)c2ccccc2n1C", "growth": "65.6%"}, {"smiles": "COc1ccccc1N1C(=N)S/C(=C\\c2ccc(OCc3ccccc3F)cc2)C1=O", "growth": "59.2%"}]}]}
